Measurements taken from PubChem BioAssay (NCI).
This is part of a sample that, as a whole, favours compounds with a hit. Of some 79,000 tested, about 15% had one in any assay. Calls of active or inactive are those of the source. Cut-off read from the data, not from the text of the source: active = growth inhibition above about 70%; inactive = the rest.

Legend:
[1] = NCI Yeast Anticancer Drug Screen. Data for the mec2-1 strain (AID 157); details: S. cerevisiae mec2-1 strain, hits give high values
In short: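 mec2-1 yeast strain, carrying an alteration in DNA damage repair or cell cycle control, was exposed to compounds; growth inhibition was measured relative to vehicle-treated controls.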

[2] = NCI Yeast Anticancer Drug Screen. Data for the rad14 strain (AID 159);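 note: 0% = growth of vehicle-treated control cultures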; details: S. cerevisiae rad14 strain growth inhibition, hits give high values
In short: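 Vehicle-treated cultures served as the baseline for growth inhibition of a DNA repair-mutant yeast strain exposed to each compound.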

[3] = NCI Yeast Anticancer Drug Screen. Data for the sgs1 mgt1 strain (AID 161);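 note: 0% = growth of cultures given vehicle only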; details: S. cerevisiae sgs1 mgt1 strain, hits give high values
In short: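 Compounds are added to genetically altered yeast, and growth is compared with cultures given vehicle alone to give percent inhibition.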

[4] = NCI Yeast Anticancer Drug Screen. Data for the CLN2oe strain (AID 163);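 note: 0% = growth of vehicle-only control cultures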; details: S. cerevisiae CLN2oe strain, hits give high values
In short: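 Yeast cells carrying a defined cell-cycle control alteration were exposed to test compounds. Growth inhibition was scored against vehicle-treated control cultures.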

[5] = NCI Yeast Anticancer Drug Screen. Data for the cln2 rad14 strain (AID 165);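 note: 0% = growth equal to vehicle treated cultures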; details: S. cerevisiae cln2 rad14 strain, hits give high values
In short: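 Yeast carrying cln2 and rad14 alterations (cell cycle control and DNA damage repair) were exposed to compounds. Growth inhibition was measured against vehicle-treated controls.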

[6] = NCI Yeast Anticancer Drug Screen. Data for the bub3 strain (AID 167); details: S. cerevisiae bub3 mutant strain, hits give high values
In short: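 Inhibition values come from growth of compound-treated mutant yeast normalised to vehicle-treated controls.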

[7] = NCI Yeast Anticancer Drug Screen. Data for the wt2 strain (AID 169);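 note: 0% = growth of vehicle-treated yeast cultures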; details: S. cerevisiae wt2 strain growth inhibition, hits give high values
In short: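 Yeast cells were exposed to test compounds, and growth inhibition was measured relative to vehicle-treated controls.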

[8] = NCI Yeast Anticancer Drug Screen. Data for the mlh1 strain (AID 171);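 note: 0% = growth of vehicle-treated control cultures of the same strain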; details: S. cerevisiae mlh1 strain growth inhibition, hits give high values
In short: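 Yeast carrying a defined genetic alteration in DNA damage repair or cell cycle control were exposed to test compounds. Growth inhibition was measured relative to vehicle-treated controls.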

[9] = NCI Yeast Anticancer Drug Screen. Data for the sgs1 strain (AID 173);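 note: 0% = growth of vehicle-only control cultures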; details: S. cerevisiae sgs1 mutant, hits give high values
In short: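 Yeast mutant strains carrying defined defects in DNA damage repair or cell cycle control were exposed to test compounds. Growth inhibition was scored against vehicle-treated controls.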

[10] = NCI Yeast Anticancer Drug Screen. Data for the mlh1 rad18 strain (AID 175); details: S. cerevisiae mlh1 rad18 strain growth inhibition, hits give high values
In short: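 Growth inhibition of the yeast strain was measured after compound exposure and expressed relative to vehicle-treated controls. The strain carries defined defects in DNA damage repair.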

[11] = NCI Yeast Anticancer Drug Screen. Data for the rad18 strain (AID 177); details: S. cerevisiae rad18 mutant growth inhibition, hits give high values
In short: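 Yeast carrying a defined DNA damage repair alteration were exposed to compounds. Growth inhibition was expressed relative to vehicle-treated controls.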

[12] = NCI Yeast Anticancer Drug Screen. Data for the rad52 strain (AID 147);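 note: 0% = growth of vehicle-treated control cultures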; details: S. cerevisiae rad52 mutant growth inhibition, hits give high values
In short: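 Yeast strain carrying a DNA damage repair alteration was exposed to test compounds. Growth inhibition was measured relative to vehicle-treated controls.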

[13] = NCI Yeast Anticancer Drug Screen. Data for the wt1 strain (AID 149);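 note: 0% = growth of vehicle-treated wt1 cultures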; details: S. cerevisiae wt1 strain (SPY 50644) growth inhibition, hits give high values
In short: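 Vehicle-normalised growth inhibition; strain wt1; compound exposure.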

[14] = NCI Yeast Anticancer Drug Screen. Data for the rad50EPP+ strain (AID 151);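 note: 0% = growth of vehicle-treated control cultures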; details: S. cerevisiae rad50 mutant strain, hits give high values
In short: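 Yeast strain carrying rad50 alteration (rad50EPP+) exposed to compounds; growth inhibition measured relative to vehicle-treated controls.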

[15] = NCI Yeast Anticancer Drug Screen. Data for the mgt1 strain (AID 153); details: S. cerevisiae mgt1 mutant growth inhibition, hits give high values
In short: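 Yeast mgt1 strain (DNA repair/cell-cycle alteration panel) exposed to compounds; growth inhibition measured relative to vehicle-treated controls.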

[16] = NCI Yeast Anticancer Drug Screen. Data for the rad50 strain (AID 155);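 note: 0% = growth of vehicle-only cultures of the same strain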; details: S. cerevisiae rad50 strain growth inhibition, hits give high values
In short: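 A DNA repair-deficient yeast mutant serves as the test organism; compound-induced growth inhibition is calculated against vehicle-treated cells.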

[17] = at 5.0 µM (retest, dose inferred, filed as 0.5)
[18] = at 50.0 µM (retest, dose inferred, filed as 5.0)

Measured: growth inhibition

Cc1nc(-[n+]2nc(-c3ccncc3)nn2-c2ccccc2)sc1C
inactive: [1]; [17] 0% | [1]; at 11.0 µM -3% | [1]; at 33.0 µM 33% | [1]; [18] -28% | [1]; at 100.0 µM 39% | [2]; at 1.2 µM -2% | [2]; at 3.7 µM -3% | [2]; at 11.0 µM -7% | [2]; at 33.0 µM 8% | [2]; at 100.0 µM 1% | [3]; [17] 7% | [4]; at 1.2 µM -4% | [4]; at 3.7 µM -3% | [4]; at 11.0 µM -6% | [4]; at 33.0 µM 25% | [4]; at 100.0 µM 14% | [5]; [17] 0% | [5]; [18] 11% | [5]; at 50.0 µM 63.9% | [6]; at 1.2 µM -1% | [6]; at 3.7 µM -5% | [6]; [17] -45% | [6]; at 11.0 µM -5% | [6]; at 33.0 µM 38% | [6]; [18] 60% | [6]; at 50.0 µM 48% | [6]; at 100.0 µM 18% | [7]; at 1.2 µM -2% | [7]; at 3.7 µM 2% | [7]; at 11.0 µM 18% | [7]; at 33.0 µM 50% | [8]; at 1.2 µM -2% | [8]; at 3.7 µM -5% | [8]; at 11.0 µM 7% | [8]; at 33.0 µM 58% | [9]; at 1.2 µM -2% | [9]; at 3.7 µM 7% | [9]; at 11.0 µM 45% | [9]; at 33.0 µM 69% | [10]; [17] 3% | [10]; [18] 48% | [11]; at 1.2 µM 1% | [11]; at 3.7 µM 3% | [11]; at 11.0 µM 7% | [11]; at 33.0 µM 46% | [11]; at 100.0 µM 45%
active: [1]; at 50.0 µM 78.5% | [3]; [18] 76% | [3]; at 50.0 µM 74.8% | [7]; at 100.0 µM 72% | [8]; at 100.0 µM 72% | [9]; at 100.0 µM 77% | [10]; at 50.0 µM 76.2%

O=C(OCC=C1CCCC1)c1cc([N+](=O)[O-])cc([N+](=O)[O-])c1
active: [12]; at 33.0 µM 85% | [12]; at 100.0 µM 96% | [13]; at 33.0 µM 86% | [13]; at 100.0 µM 98% | [14]; at 33.0 µM 87% | [14]; at 100.0 µM 92% | [15]; at 33.0 µM 95% | [15]; at 100.0 µM 98% | [16]; at 33.0 µM 86% | [16]; at 100.0 µM 96% | [1]; at 33.0 µM 89% | [1]; at 100.0 µM 98% | [2]; at 33.0 µM 71% | [2]; at 100.0 µM 97% | [3]; [18] 81% | [4]; at 100.0 µM 96% | [6]; [18] 70% | [6]; at 100.0 µM 96% | [7]; at 33.0 µM 97% | [7]; at 100.0 µM 98% | [8]; at 33.0 µM 94% | [8]; at 100.0 µM 98% | [9]; at 33.0 µM 97% | [9]; at 100.0 µM 99% | [10]; [18] 94% | [11]; at 33.0 µM 95% | [11]; at 100.0 µM 98%
inactive: [12]; at 1.2 µM -1% | [12]; at 3.7 µM 2% | [12]; at 11.0 µM 21% | [13]; at 1.2 µM -6% | [13]; at 3.7 µM -1% | [13]; at 11.0 µM 10% | [14]; at 1.2 µM 3% | [14]; at 3.7 µM 16% | [14]; at 11.0 µM 53% | [15]; at 1.2 µM -1% | [15]; at 3.7 µM -1% | [15]; at 11.0 µM 16% | [16]; at 1.2 µM 0% | [16]; at 3.7 µM 4% | [16]; [17] 11% | [16]; at 11.0 µM 18% | [16]; [18] 57% | [16]; at 50.0 µM 4.3% | [1]; at 1.2 µM -3% | [1]; at 3.7 µM -2% | [1]; [17] 3% | [1]; at 11.0 µM 13% | [1]; [18] 48% | [1]; at 50.0 µM -14.6% | [2]; at 1.2 µM -2% | [2]; at 3.7 µM 1% | [2]; at 11.0 µM 12% | [3]; [17] -2% | [3]; at 50.0 µM 2.55% | [4]; at 1.2 µM -6% | [4]; at 3.7 µM 1% | [4]; at 11.0 µM 9% | [4]; at 33.0 µM 60% | [5]; [17] -24% | [5]; [18] 4% | [5]; at 50.0 µM -6.45% | [6]; at 1.2 µM -6% | [6]; at 3.7 µM -6% | [6]; [17] -21% | [6]; at 11.0 µM -1% | [6]; at 33.0 µM 61% | [6]; at 50.0 µM 5.55% | [7]; at 1.2 µM -3% | [7]; at 3.7 µM -3% | [7]; at 11.0 µM 16% | [8]; at 1.2 µM -2% | [8]; at 3.7 µM 4% | [8]; at 11.0 µM 22% | [9]; at 1.2 µM -1% | [9]; at 3.7 µM 4% | [9]; at 11.0 µM 26% | [10]; [17] 7% | [10]; at 50.0 µM 23.6% | [11]; at 1.2 µM -2% | [11]; at 3.7 µM 2% | [11]; at 11.0 µM 21%

COc1cc(C2SCC(=O)N2c2nnc(C(F)(F)F)s2)cc(OC)c1OC (centres undefined)
inactive: [12]; at 1.2 µM -1% | [12]; at 3.7 µM -3% | [12]; at 11.0 µM -2% | [12]; at 33.0 µM -3% | [12]; at 100.0 µM -5% | [13]; at 1.2 µM -84% | [13]; at 3.7 µM -3% | [13]; at 11.0 µM -3% | [13]; at 33.0 µM -1% | [13]; at 100.0 µM -3% | [14]; at 1.2 µM -4% | [14]; at 3.7 µM -2% | [14]; at 11.0 µM 3% | [14]; at 33.0 µM -2% | [14]; at 100.0 µM 0% | [15]; at 1.2 µM -1% | [15]; at 3.7 µM -2% | [15]; at 11.0 µM -5% | [15]; at 33.0 µM -1% | [15]; at 100.0 µM -4% | [16]; at 1.2 µM -1% | [16]; at 3.7 µM -2% | [16]; [17] -5% | [16]; at 11.0 µM -2% | [16]; at 33.0 µM 0% | [16]; [18] -18% | [16]; at 50.0 µM 18.1% | [16]; at 100.0 µM -5% | [1]; at 1.2 µM -4% | [1]; at 3.7 µM 2% | [1]; [17] 0% | [1]; at 11.0 µM 4% | [1]; at 33.0 µM 1% | [1]; [18] -4% | [1]; at 50.0 µM 20.9% | [1]; at 100.0 µM -1% | [2]; at 1.2 µM -2% | [2]; at 3.7 µM -2% | [2]; at 11.0 µM -1% | [2]; at 33.0 µM -2% | [2]; at 100.0 µM -4% | [3]; [17] -4% | [3]; [18] 2% | [3]; at 50.0 µM 0.1% | [4]; at 1.2 µM -7% | [4]; at 3.7 µM 1% | [4]; at 11.0 µM -2% | [4]; at 33.0 µM 0% | [4]; at 100.0 µM -8% | [5]; [17] -7% | [5]; [18] -10% | [5]; at 50.0 µM -12.5% | [6]; at 1.2 µM 6% | [6]; at 3.7 µM 12% | [6]; [17] 31% | [6]; at 11.0 µM 28% | [6]; at 33.0 µM 41% | [6]; [18] 50% | [6]; at 50.0 µM 43.1% | [6]; at 100.0 µM 48% | [7]; at 1.2 µM -2% | [7]; at 3.7 µM -4% | [7]; at 11.0 µM -2% | [7]; at 33.0 µM -4% | [7]; at 100.0 µM -4% | [8]; at 1.2 µM -3% | [8]; at 3.7 µM -2% | [8]; at 11.0 µM 0% | [8]; at 33.0 µM -1% | [8]; at 100.0 µM -2% | [9]; at 1.2 µM -3% | [9]; at 3.7 µM -2% | [9]; at 11.0 µM -3% | [9]; at 33.0 µM -1% | [9]; at 100.0 µM -1% | [10]; [17] -4% | [10]; [18] -9% | [10]; at 50.0 µM 0.35% | [11]; at 1.2 µM -2% | [11]; at 3.7 µM -2% | [11]; at 11.0 µM -1% | [11]; at 33.0 µM -2% | [11]; at 100.0 µM -2%
